Test results: ChEMBL document CHEMBL1157539, “Thousands of chemical starting points for antimalarial lead identification” (Nature, 2010)

Tested on: Plasmodium falciparum
Test: GSK_TCMDC: Inhibition of Plasmodium falciparum 3D7 in whole red blood cells, using parasite LDH activity as an index of growth. Test compounds present at 2uM
Assay type: functional

SMILES	Inhibition [%]
N=C(N)NN=CC(=O)Nc1ccc(Cl)c(C(F)(F)F)c1	100
Fc1ccccc1-c1cc(Nc2ccncc2)nc(-c2cccnc2)n1	100
Cc1ccc2sc(N(CCCn3ccnc3)C(=O)c3ccco3)nc2c1C.Cl	93
CCOC(=O)NC1=NC(=N)N(OCCCOc2cc(Cl)c(Cl)cc2Cl)C(C)(C)N1	97
CC1(C)N=C(N)N=C(N)N1c1ccc(Oc2ccc(Cl)cc2)c(Cl)c1	97
CCC1CN2CCc3c([nH]c4ccc(OC)cc34)C2CC1CC1NCCc2cc(OC)c(OC)cc21.Cl (configuration not stated)	100
FC(F)(F)c1ccc(-c2cncc(-c3ccc(C(F)(F)F)cc3)n2)cc1	98
Cc1cccc2nc(-c3cccc(-c4cccc(NC(=O)CNc5ccc(C(N)=O)cc5)c4)c3)[nH]c12	100
COc1cc2nc(N3CCC(CNC(=O)c4ccc(-c5ccc(-c6noc(C)n6)cc5)cc4)CC3)nc(N)c2cc1OC	98
CC(=O)Oc1cc(OCc2ccccc2)c(OC(C)=O)c(OCc2ccccc2)c1	94
CC1(C)N=C(N)N=C(NOCc2ccc(Cl)c(Cl)c2)N1	96
CCNc1cc(C(=O)N[C@@H](Cc2ccccc2)[C@H](O)CNCCc2ccccc2)cc(N2CCCC2=O)c1.O=C(O)C(F)(F)F	92
CCc1ccc(CN2CCC(NC(=O)c3ccc(-c4ccc(N(C)C)cc4)s3)CC2)cc1.O=C(O)C(F)(F)F	84
O=C(CCc1c[nH]cn1)Nc1cccc(-c2cccc(-c3nc4cc(C(F)(F)F)ccc4[nH]3)c2)c1	100
Cc1cnccc1/C=C/c1cccc(OCCCN2CCc3ccc(S(C)(=O)=O)cc3CC2)c1	92
C=CCc1cc(Cc2cnc(N)nc2N)cc(CCC)c1OC	83
CCN(CCS(C)(=O)=O)Cc1ccc(-c2ccc3ncnc(Nc4ccc(OCc5cccc(F)c5)c(Cl)c4)c3c2)o1.Cc1ccc(S(=O)(=O)O)cc1	100
CCn1c(-c2nonc2N)nc2c(-c3ccccc3)ncc(OCCCNCCCN3CCOCC3)c21.O=C(O)C(F)(F)F	100
Cc1cc(C)n2nc(C(=O)Nc3cc(C(F)(F)F)ccc3N3CCOCC3)nc2n1	94
CC(C)C(=O)NC(Nc1ccc([N+](=O)[O-])cc1)C(Cl)(Cl)Cl (configuration not stated)	97
Cl.O=C(CNC1=NCCN1)Nc1ccc(NC(=O)Nc2ccc(NC(=O)CNC3=NCCN3)cc2)cc1	90
CC(=O)N1N=C(c2[nH]c3ccc(Br)cc3c2C)OC1c1ccccc1 (configuration not stated)	86
CC(=O)Nc1cccc(Nc2nccc(-c3c(-c4cccc(NC(=O)c5c(F)cccc5F)c4)nn4ncccc34)n2)c1	96
CC(C)N1CCC(N(Cc2ccc(-c3ccc(C(F)(F)F)cc3)cc2)C(=O)Cn2c(SCc3cccc(F)c3F)cc(=O)c3ccccc32)CC1.O=C(O)C(O)C(O)C(=O)O	100
O=C(/C=C/c1ccc(Cl)c(Cl)c1)NCCCCCN1CCC(NC(=O)Nc2ccc(F)c(F)c2)CC1	99
COc1ccc(Br)cc1C1C2C(=O)N(c3ccc(Br)cc3)C(=O)C2C2(C(=O)O)CC(OCc3ccccc3)CN12 (configuration not stated)	100
CCOP(=O)(OCC)c1ccc(OC)c(-c2ccc[nH]2)c1	95
